Data from PMC8222333, “AsCas12a ultra nuclease facilitates the rapid generation of therapeutic cell medicines”.
Positions count from the first letter of the chain named.

Tests used:
Test in all cases: Spec-seq (native PAGE EMSA with sequencing of bound and unbound); 25 mM Tris-HCl pH 7.4, 150 mM KCl, 5 mM MgCl2, 10% glycerol, 1 mM DTT, 40 ng/uL salmon sperm DNA; 400 nM Cas12a, 480 nM crRNA, 50 nM library, 37 C 1 h; native PAGE at room temperature; high values mean tight binding
Details in all cases: protein: recombinant
dAsCas12a Ultra = dAsCas12a Ultra (Acidaminococcus sp., UniProt U2UMQ6 1-1307, M537R;F870L;D908A;E993A;D1235A)
dAsCas12a E174R = dAsCas12a E174R (Acidaminococcus sp., UniProt U2UMQ6 1-1307, E174R;D908A;E993A;D1235A);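 note: relative affinity from the bound to unbound sequence frequency ratio in Spec-seq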
dAsCas12a S542R = dAsCas12a S542R (Acidaminococcus sp., UniProt U2UMQ6 1-1307, S542R;D908A;E993A;D1235A);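 note: relative affinity from the bound to unbound sequence frequency ratio in Spec-seq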
d-enCas12a = d-enCas12a (Acidaminococcus sp., UniProt U2UMQ6 1-1307, E174R;S542R;K548R;D908A;E993A;D1235A)
d-enCas12a-Ultra = d-enCas12a-Ultra (Acidaminococcus sp., UniProt U2UMQ6 1-1307, E174R;S542R;K548R;M537R;F870L;D908A;E993A;D1235A);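 note: relative affinity from the bound to unbound sequence frequency ratio in Spec-seq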

B1: GATA (dsDNA)
DNA 1: GCTATCTAGTGCTCAGTACGCACTGGATAAGGAAACTTCTGGCAGGACCAGGTCATGAGATCGGAAGAGCACACGTCTGAACTCCAGTCA
DNA 2: TGACTGGAGTTCAGACGTGTGCTCTTCCGATCTCATGACCTGGTCCTGCCAGAAGTTTCCTTATCCAGTGCGTACTGAGCACTAGATAGC
RNA: AAUUUCUACUCUUGUAGAUAGGAAACUUCUGGCAGGACC
binding signal (dAsCas12a Ultra): -8.53 lnKA | binding signal (dAsCas12a E174R): -6.9 lnKA | binding signal (dAsCas12a S542R): -8.17 lnKA | binding signal (d-enCas12a): -3.28 lnKA | binding signal (d-enCas12a-Ultra): -1.2 lnKA

B2: GGTA (dsDNA)
DNA 1: B1 DNA 1 with A27G
DNA 2: B1 DNA 2 with T64C
RNA: B1 RNA
binding signal (dAsCas12a Ultra): -7.78 lnKA | binding signal (dAsCas12a E174R): -8.41 lnKA | binding signal (dAsCas12a S542R): -7.66 lnKA | binding signal (d-enCas12a): -3.21 lnKA | binding signal (d-enCas12a-Ultra): -0.816 lnKA

B3: GTCT (dsDNA)
DNA 1: B1 DNA 1 with A27T, T28C, A29T
DNA 2: B1 DNA 2 with T62A, A63G, T64A
RNA: B1 RNA
binding signal (dAsCas12a Ultra): -8.79 lnKA | binding signal (dAsCas12a E174R): -8.88 lnKA | binding signal (dAsCas12a S542R): -7.55 lnKA | binding signal (d-enCas12a): -4.02 lnKA | binding signal (d-enCas12a-Ultra): -0.927 lnKA

B4: GGTT (dsDNA)
DNA 1: B1 DNA 1 with A27G, A29T
DNA 2: B1 DNA 2 with T62A, T64C
RNA: B1 RNA
binding signal (dAsCas12a Ultra): -8.59 lnKA | binding signal (dAsCas12a E174R): -8.64 lnKA | binding signal (dAsCas12a S542R): -8.19 lnKA | binding signal (d-enCas12a): -5.45 lnKA | binding signal (d-enCas12a-Ultra): -2.7 lnKA

B5: GTGT (dsDNA)
DNA 1: B1 DNA 1 with A27T, T28G, A29T
DNA 2: B1 DNA 2 with T62A, A63C, T64A
RNA: B1 RNA
binding signal (dAsCas12a Ultra): -8.66 lnKA | binding signal (dAsCas12a E174R): -8.98 lnKA | binding signal (dAsCas12a S542R): -8.04 lnKA | binding signal (d-enCas12a): -5.78 lnKA | binding signal (d-enCas12a-Ultra): -3.14 lnKA

B6: GATG (dsDNA)
DNA 1: B1 DNA 1 with A29G
DNA 2: B1 DNA 2 with T62C
RNA: B1 RNA
binding signal (dAsCas12a Ultra): -8.85 lnKA | binding signal (dAsCas12a E174R): -8.75 lnKA | binding signal (dAsCas12a S542R): -8.25 lnKA | binding signal (d-enCas12a): -4.89 lnKA | binding signal (d-enCas12a-Ultra): -2.56 lnKA

B7: GCTT (dsDNA)
DNA 1: B1 DNA 1 with A27C, A29T
DNA 2: B1 DNA 2 with T62A, T64G
RNA: B1 RNA
binding signal (dAsCas12a Ultra): -8.74 lnKA | binding signal (dAsCas12a E174R): -8.39 lnKA | binding signal (dAsCas12a S542R): -8.31 lnKA | binding signal (d-enCas12a): -5.83 lnKA | binding signal (d-enCas12a-Ultra): -3.16 lnKA

B8: GTGA (dsDNA)
DNA 1: B1 DNA 1 with A27T, T28G
DNA 2: B1 DNA 2 with A63C, T64A
RNA: B1 RNA
binding signal (dAsCas12a Ultra): -7.93 lnKA | binding signal (dAsCas12a E174R): -8.87 lnKA | binding signal (dAsCas12a S542R): -7.67 lnKA | binding signal (d-enCas12a): -5.45 lnKA | binding signal (d-enCas12a-Ultra): -3.14 lnKA

B9: GCTA (dsDNA)
DNA 1: B1 DNA 1 with A27C
DNA 2: B1 DNA 2 with T64G
RNA: B1 RNA
binding signal (dAsCas12a Ultra): -6.83 lnKA | binding signal (dAsCas12a E174R): -5.69 lnKA | binding signal (dAsCas12a S542R): -7.23 lnKA | binding signal (d-enCas12a): -4.92 lnKA | binding signal (d-enCas12a-Ultra): -1.62 lnKA

B10: GGTC (dsDNA)
DNA 1: B1 DNA 1 with A27G, A29C
DNA 2: B1 DNA 2 with T62G, T64C
RNA: B1 RNA
binding signal (dAsCas12a Ultra): -8.4 lnKA | binding signal (dAsCas12a E174R): -8.96 lnKA | binding signal (dAsCas12a S542R): -8.74 lnKA | binding signal (d-enCas12a): -3.44 lnKA | binding signal (d-enCas12a-Ultra): -0.971 lnKA

B11: GCTG (dsDNA)
DNA 1: B1 DNA 1 with A27C, A29G
DNA 2: B1 DNA 2 with T62C, T64G
RNA: B1 RNA
binding signal (dAsCas12a Ultra): -7.49 lnKA | binding signal (dAsCas12a E174R): -7.49 lnKA | binding signal (dAsCas12a S542R): -7.86 lnKA | binding signal (d-enCas12a): -5.74 lnKA | binding signal (d-enCas12a-Ultra): -2.73 lnKA

B12: GATT (dsDNA)
DNA 1: B1 DNA 1 with A29T
DNA 2: B1 DNA 2 with T62A
RNA: B1 RNA
binding signal (dAsCas12a Ultra): -8.92 lnKA | binding signal (dAsCas12a E174R): -8.74 lnKA | binding signal (dAsCas12a S542R): -8.17 lnKA | binding signal (d-enCas12a): -5.56 lnKA | binding signal (d-enCas12a-Ultra): -3.21 lnKA

B13: GGGA (dsDNA)
DNA 1: B1 DNA 1 with A27G, T28G
DNA 2: B1 DNA 2 with A63C, T64C
RNA: B1 RNA
binding signal (dAsCas12a Ultra): -8.93 lnKA | binding signal (dAsCas12a S542R): -8.02 lnKA | binding signal (d-enCas12a): -5.68 lnKA | binding signal (d-enCas12a-Ultra): -3.47 lnKA

B14: GCGA (dsDNA)
DNA 1: B1 DNA 1 with A27C, T28G
DNA 2: B1 DNA 2 with A63C, T64G
RNA: B1 RNA
binding signal (dAsCas12a Ultra): -8.91 lnKA | binding signal (dAsCas12a S542R): -8.63 lnKA | binding signal (d-enCas12a): -5.81 lnKA | binding signal (d-enCas12a-Ultra): -3.46 lnKA

B15: GCTC (dsDNA)
DNA 1: B1 DNA 1 with A27C, A29C
DNA 2: B1 DNA 2 with T62G, T64G
RNA: B1 RNA
binding signal (dAsCas12a Ultra): -6.65 lnKA | binding signal (dAsCas12a E174R): -6.48 lnKA | binding signal (dAsCas12a S542R): -7.23 lnKA | binding signal (d-enCas12a): -4.98 lnKA | binding signal (d-enCas12a-Ultra): -1.57 lnKA
